In the library only some 19% were active in any assay of this set; here they are far more common.
HT1080 IDH1KD tx: toxicity to HT-1080 IDH1 knockdown cells (counter line); HT-1080 IDH1 knockdown viability, ATP luminescence, 48 h; 360,000 compounds, 2% hits; Potency, µM (titrated, usually from 46.1 µM), for the others: at the top dose activity, negative = toxicity, usual class: cytotoxic;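 also: potency is read from the fitted curve at half-maximal effect; 0% = DMSO wells and -100% = cell-free medium wells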
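In this qHTS, HT-1080 cells depleted of IDH1 are exposed for 48 h at 37 °C to compound titrations. Toxicity is scored from CellTiter-Glo luminescence, with DMSO as full viability and medium alone as none.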
ELG1 DNA repair: ELG1-dependent DNA repair inhibition. HEK293T ELG1-luciferase reporter, luminescence, 16 h; DNA damage induced by 5-fluorouridine. Potency, µM (highest dose often 46.1 µM), without a hit: top-dose activity change, negative = inhibition, actives largely listed as inhibitors. 330,000 compounds, 2.3% hits; also: potency is read from the fitted curve at half-maximal effect; nearly all actives have a fitted effect of over 55% in size
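HEK293T cells expressing luciferase-tagged ELG1 (2,000/well) received 5-Fluorouridine plus compound or DMSO for 16 hr at 37 °C. Luciferase was read by ONE-Glo luminescence after 30 min at room temperature.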
HT1080-NT tox: kills 2HG-producing HT-1080-NT fibrosarcoma cells; HT-1080-NT fibrosarcoma viability, CellTiter-Glo ATP luminescence, 48 h; Potency, µM (top dose mostly 46.1 µM), inactives show top-dose activity, negative = less viability, actives largely listed as cytotoxic; 360,000 compounds, 1.6% hits;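 also: NT is the 2HG producing partner of a matched IDH1 knockdown line; potency is read from the fitted curve at half-maximal effect; 0% = DMSO-treated cells and -100% = media-only wells without cells; nearly all actives have a fitted effect of over 55% in size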
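HT-1080-NT fibrosarcoma cells (2HG-overproducing), 750 cells/well in RPMI with 5% FBS, dosed after 2 h and incubated 48 h at 37C. CellTiter-Glo luminescence normalized to DMSO and no-cell wells; concentration-response curves fitted and classed.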
TDP1 cell CPT: DT40-hTDP1 cell growth loss with CPT; 420,000 compounds, 12% hits; Potency, µM (doses to about 46.2 µM), inactives show at the top dose activity change, negative = growth inhibition, usual class: inhibitors; chicken DT40 Tdp1-/-;hTDP1 cells + 20 nM CPT, ATP luminescence, 48 h; also: potency is read from the fitted curve at half-maximal effect; nearly all actives have a fitted effect of over 55% in size
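Chicken DT40 Tdp1-/- cells complemented with human TDP1, 400 cells/well, exposed to compounds plus 20 nM camptothecin for at least 48 h at 37 C; viability read as ATP content by CellTiter-Glo luminescence.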
DT40 TDP1 no CPT: qHTS for Inhibitors of human tyrosyl-DNA phosphodiesterase 1 (TDP1): qHTS in cells in absence of CPT; DT40 Tdp1-/- hTDP1 cells, no CPT, ATP luminescence, 48 h; Potency, µM (top dose mostly 46.2 µM), without a hit: top-dose activity change, negative = growth inhibition, usual class: inhibitors; 420,000 compounds, 15% hits; AID 686978, 2013; also: potency is read from the fitted curve at half-maximal effect; nearly all actives have a fitted effect of over 55% in size
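Chicken DT40 Tdp1-/- cells complemented with human TDP1, screened without camptothecin (DMSO vehicle only), 400 cells/well. Compounds pin-transferred, cells incubated at 37 °C for at least 48 hr. Growth read as ATP-dependent luminescence (CellTiter-Glo, 30 min at RT).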
IL-1B inflam inh: inflammasome signaling inhibition, IL-1 beta readout; THP-1 LPS/ATP IL-1B secretion, AlphaLISA, 16 h; hits give low values; activity change, % at 57.5 µM; 360,000 compounds, 4.7% hits; in the data active = activity change below about -50%; inconclusive = mostly about -30% to -49%
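Secreted IL-1B measured by AlphaLISA bead assay after 16 h compound exposure of THP-1 cells; compounds (final up to 57.5 uM) added 1 h before LPS (250 ng/mL) and ATP (1.25 mM) stimulation; lower signal means less secretion.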
* hit, by the source's call; i = inactive; ? = inconclusive; / = no result shown; [ ] = dose if it differs, or a comment. Unless noted, calls follow the shape of the dose curve; as a rule, active = well fitted curve in the direction sought with a large enough effect; inconclusive = small, poorly fitted or top-dose-only effect, or another doubt; inactive = no such curve, though single readings can be large; an effect the other way counts as inactive or inconclusive. Unless noted, % is scaled to controls: 0 for no effect and ±100 for the full control effect.

SMILES	HT1080 IDH1KD tx	ELG1 DNA repair	HT1080-NT tox	TDP1 cell CPT	DT40 TDP1 no CPT	IL-1B inflam inh
Cc1oc2ncn(CC(C)C)c(=O)c2c1C(=O)N(CCN(C)C)Cc1ccccc1	/	/	/	-22%	-9%	/
CCCCOc1ccc(CSC(=N)N)cc1Cl	15µM*	?	18µM*	15µM*	18µM*	-101*
CCCCNc1nc(Oc2ccc(OCC)nn2)nc(N2CCOCC2)n1	/	/	/	-20%	?	/
CCOC(=O)[C@@H]1[C@H]2COc3cc(OC)ccc3[C@@H]2N2C(=O)N(c3ccc(Cl)cc3)C(=O)[C@@]12C	1%	?	-1%	?	?	-16
CS(=O)(=O)N(CC(=O)Nc1ccccc1C(=O)N1CCCC1)c1ccccc1Br	19%	0%	2%	-4%	0%	i
CN(CC(=O)Nc1ccc(OC(F)(F)F)cc1)C(=O)/C=C/c1ccco1	0%	0%	-5%	?	23µM*	-21
COc1ccc(C2CC(O)(c3ccccc3)Oc3cc(OC)ccc32)cc1 (stereo not given)	?	-12%	?	?	?	?
COc1ccccc1N1CCN(C(=O)c2cccc(C(=O)N3CCN(c4ccccc4OC)CC3)c2)CC1	-6%	?	-3%	?	?	-6
COc1cccc(N2CCN(C(=O)c3cnn(-c4ccc(C)cc4C)c3C3CCN(C(=O)OC(C)(C)C)CC3)CC2)c1	/	/	/	?	21µM*	/
CC1CCN(C(=O)Cn2nnc(-c3ccc(N)cc3)n2)CC1	-1%	-1%	-10%	-3%	-11%	-15
COc1ccc(/C=C2/SC(=O)N(CCNC(=O)C3CCCN3C(=O)c3cccs3)C2=O)cc1 (stereo not given)	-3%	-8%	5%	?	?	-149*
Cc1nonc1CC(=O)N1CCc2c([nH]c3ccccc23)C1c1ccccc1F (stereo not given)	-21%	0%	-29%	?	?	?
COc1ccc(-n2nnnc2S(=O)(=O)CC(=O)N2CCCCC2)cc1	21µM*	-17%	21µM*	2.6µM*	1.5µM*	-110*
Cc1ccc(Cl)cc1NC(=O)COCc1cc(-c2ccco2)on1	/	/	/	-21%	?	/
COc1cc(/C=C/c2nc(C#N)c(N3CCN(C)CC3)o2)cc(OC)c1OC	/	/	/	8.2µM*	8.2µM*	/
COc1ccc(CCn2c(=N)c(C(=O)NCc3ccco3)cc3c(=O)n4ccccc4nc32)cc1OC	-3%	/	0%	7.3µM*	6.5µM*	?
COc1ccc(C2NC(c3ccc4c(c3)OCO4)=CC(c3ccccc3O)N2)cc1OC (stereo not given)	/	/	/	13µM*	18µM*	/
C=CCNC(=S)Nc1ccc(OC)c(S(=O)(=O)N2CCOCC2)c1	6%	-3%	6%	2%	-1%	0
CCCCN(C(=O)C1CC(=O)N(CCc2ccc(OC)c(OC)c2)C1)c1c(N)n(CC(C)C)c(=O)[nH]c1=O (stereo not given)	6%	/	6%	-4%	13%	-10

Assay outcomes as filed in PubChem.
